Results as given in PubChem BioAssay (EPA / NIEHS).
Several values for one entry are separate records, joined by “and”; a condition that tells them apart may be missing. Equal entries are not always repeated. Some compounds were tested as several samples or in several runs, with calls that do not always agree. Activity calls are given as the source filed them. How the source made its calls: active means hit-call score of the fitted dose curve at least 0.9, where 1 is the maximum; inactive means score below 0.9.

What was measured:
[1] = read-out: Macrophage colony-stimulating factor (MCSF), CSF1 (gene 1435); assay: BSK_hDFCGF_MCSF: BioMAP Diversity Plus: hDFCGF Assay for Macrophage colony-stimulating factor (MCSF) Biomarker Activity (AID 2283060); conditions: primary human foreskin fibroblasts; actives raise or lower the signal
In short: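 Human foreskin fibroblast primary cultures; M-CSF measured by ELISA 24 hours after chemical dosing. Bidirectional fitting relative to DMSO, with overt cytotoxicity tracked by parallel SRB total-protein staining (0.1% SRB, 10% TCA fixation, 560 nm).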

[2] = BSK_hDFCGF_SRB: Viability Assessment in the BioMAP Diversity Plus: hDFCGF Assay (AID 2283061); conditions: primary human foreskin fibroblasts;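 further: cells exposed to compound for 24 h before the read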
In short: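 Human foreskin fibroblasts in 96-well plates were treated 24 h. Total protein was measured by 0.1% SRB staining after 10% TCA fixation, read at 560 nm. Data were fitted bidirectionally against DMSO.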

[3] = read-out: TIMP metallopeptidase inhibitor 1 (TIMP1), TIMP1 (gene 7076); assay: BSK_hDFCGF_TIMP1: BioMAP Diversity Plus: hDFCGF Assay for TIMP metallopeptidase inhibitor 1 (TIMP1) Biomarker Activity (AID 2283062); conditions: primary human foreskin fibroblasts; actives raise or lower the signal
In short: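 Human foreskin fibroblast primary cultures dosed for 24 h; secreted/surface TIMP-1 quantified by ELISA. Bidirectional curve fitting against DMSO baseline; cytotoxicity tracked in parallel cultures by SRB total-protein staining.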

[4] = read-out: Matrix Metallopeptidase 1 (MMP1), MMP1 (gene 4312); assay: BSK_hDFCGF_MMP1: BioMAP Diversity Plus: hDFCGF Assay for Matrix Metallopeptidase 1 (MMP1) Biomarker Activity (AID 2283064); conditions: primary human foreskin fibroblasts; actives raise or lower the signal
In short: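 ELISA read-out of MMP1 from human foreskin fibroblasts (primary skin cells), 24 h post-dose. Gain or loss of signal was fitted bidirectionally versus DMSO negative control; cytotoxicity was checked by SRB in parallel cultures.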

[5] = read-out: Vascular cell adhesion molecule 1 (VCAM1), VCAM1 (gene 7412); assay: BSK_hDFCGF_VCAM1: BioMAP Diversity Plus: hDFCGF Assay for Vascular cell adhesion molecule 1 (VCAM1) Biomarker Activity (AID 2283065); conditions: primary human foreskin fibroblasts; actives raise or lower the signal;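 on AC50: VCAM-1 protein level quantified by ELISA after 24 h chemical exposure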
In short: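 Human foreskin fibroblast primary cells dosed with chemical, VCAM-1 measured by ELISA at 24 h. Bidirectional curve fitting relative to DMSO as negative control/baseline.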

[6] = read-out: Plasminogen activator inhibitor-1 (PAI1), SERPINE1 (gene 5054); assay: BSK_hDFCGF_PAI1: BioMAP Diversity Plus: hDFCGF Assay for Plasminogen activator inhibitor-1 (PAI1) Biomarker Activity (AID 2283066); conditions: primary human foreskin fibroblasts; actives raise or lower the signal
In short: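 ELISA readout of PAI-1 from primary human skin fibroblast cultures, 24 h after compound addition. Gain or loss of signal was fitted bidirectionally against DMSO baseline.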

[7] = read-out: Intercellular Adhesion Molecule 1 (ICAM1), ICAM1 (gene 3383); assay: BSK_KF3CT_ICAM1: BioMAP Diversity Plus: KF3CT Assay for Intercellular Adhesion Molecule 1 (ICAM1) Biomarker Activity (AID 2283067); conditions: primary human keratinocytes with fibroblasts; actives raise or lower the signal
In short: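 Human keratinocyte–foreskin fibroblast co-culture was treated for 24 h. Cell-surface ICAM-1 was quantified by ELISA, fitted bidirectionally relative to DMSO. Cytotoxicity was checked in parallel cultures by SRB total-protein staining.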

[8] = read-out: Interferon-gamma inducible Protein 10 (IP10), CXCL10 (gene 3627); assay: BSK_KF3CT_IP10: BioMAP Diversity Plus: KF3CT Assay for Interferon-gamma inducible Protein 10 (IP10) Biomarker Activity (AID 2283068); conditions: primary human keratinocytes with fibroblasts; actives raise or lower the signal
In short: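 KF3CT co-culture (keratinocytes + foreskin fibroblasts), 24 h compound, IP-10 by ELISA; bidirectional fit vs DMSO baseline.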

[9] = BSK_KF3CT_SRB: Viability Assessment in the BioMAP Diversity Plus: KF3CT Assay (AID 2283069); conditions: primary human keratinocytes with fibroblasts;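 further: total protein by sulforhodamine B staining as a cytotoxicity measure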
In short: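 SRB read-out at 560 nm (0.1% stain, TCA-fixed cells) gauges overt cytotoxicity in a human skin keratinocyte–fibroblast co-culture 24 h post-dosing. Signal change was fitted bidirectionally relative to DMSO control.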

[10] = read-out: Interleukin-1 alpha (IL1a), IL1A (gene 3552); assay: BSK_KF3CT_IL1a: BioMAP Diversity Plus: KF3CT Assay for Interleukin-1 alpha (IL1a) Biomarker Activity (AID 2283070); conditions: primary human keratinocytes with fibroblasts; actives raise or lower the signal
In short: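 Primary skin co-culture (keratinocytes, foreskin fibroblasts), 24 h exposure; ELISA for IL-1a; bidirectional curve fit vs DMSO.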

[11] = read-out: TIMP metallopeptidase inhibitor 2 (TIMP2), TIMP2 (gene 7077); assay: BSK_KF3CT_TIMP2: BioMAP Diversity Plus: KF3CT Assay for TIMP metallopeptidase inhibitor 2 (TIMP2) Biomarker Activity (AID 2283071); conditions: primary human keratinocytes with fibroblasts; actives raise or lower the signal
In short: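 ELISA readout of TIMP-2 in keratinocyte plus foreskin fibroblast co-cultures (human skin primary cells), 24 h post-dose. Gain or loss of signal fitted relative to DMSO.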

[12] = read-out: Transforming growth factor beta 1 (TGFb1), TGFB1 (gene 7040); assay: BSK_KF3CT_TGFb1: BioMAP Diversity Plus: KF3CT Assay for Transforming growth factor beta 1 (TGFb1) Biomarker Activity (AID 2283072); conditions: primary human keratinocytes with fibroblasts; actives raise or lower the signal
In short: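 Read-out: ELISA for TGF-b1 in keratinocyte/foreskin fibroblast human skin co-culture, 24 h after dosing; bidirectional curve fit vs DMSO baseline; gain or loss of signal scored.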

[13] = read-out: C-C motif chemokine 2 (Homo sapiens) (UniProt P13500); assay: BSK_KF3CT_MCP1: BioMAP Diversity Plus: KF3CT Assay for Monocyte Chemoattractant Protein 1 (MCP1/CCL2) Biomarker Activity (AID 2283073); conditions: primary human keratinocytes with fibroblasts; actives raise or lower the signal
In short: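 Human keratinocyte–foreskin fibroblast co-culture; MCP-1 measured by ELISA 24 h after dosing. Bidirectional fit vs DMSO; cytotoxicity tracked by SRB total protein in parallel cultures.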

[14] = read-out: Matrix Metallopeptidase 9 (MMP9), MMP9 (gene 4318); assay: BSK_KF3CT_MMP9: BioMAP Diversity Plus: KF3CT Assay for Matrix Metallopeptidase 9 (MMP9) Biomarker Activity (AID 2283074); conditions: primary human keratinocytes with fibroblasts; actives raise or lower the signal;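 on AC50: MMP9 protein level quantified by ELISA in the co-culture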
In short: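 ELISA read-out of MMP-9 at 24 h post-dosing in a co-culture of human skin keratinocytes and foreskin fibroblasts. Gain or loss of signal was fitted in both directions against DMSO.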

[15] = read-out: urokinase plasminogen activator (uPA), PLAU (gene 5328); assay: BSK_KF3CT_uPA: BioMAP Diversity Plus: KF3CT Assay for urokinase plasminogen activator (uPA) Biomarker Activity (AID 2283075); conditions: primary human keratinocytes with fibroblasts; actives raise or lower the signal
In short: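 Skin co-culture (keratinocytes + foreskin fibroblasts), human primary; 24 h post-dose; uPA by ELISA; gain/loss fit vs DMSO baseline.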

CD40, CD40 (gene 958) = assay: BSK_LPS_CD40: BioMAP Diversity Plus: LPS Assay for CD40 Biomarker Activity (AID 2283076); conditions: primary human HUVEC with PBMC; actives raise or lower the signal
In short: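 HUVEC plus PBMC co-culture stimulated with LPS; CD40 quantified by ELISA 24 h after compound dosing. Fitting was bidirectional relative to DMSO. SRB staining of parallel cultures flagged overt cytotoxicity.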

[16] = BSK_LPS_SRB: Viability Assessment in the BioMAP Diversity Plus: LPS Assay (AID 2283079); conditions: primary human HUVEC with PBMC;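 further: total protein by sulforhodamine B absorbance as a cytotoxicity measure; measured one day after compound addition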
In short: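 Co-culture of human umbilical vein endothelial cells and PBMC, read 24 h after dosing. Total protein by 0.1% SRB staining after 10% TCA fixation, absorbance at 560 nm; bidirectional fit against DMSO.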

Measured: AC50

C=C1CC/C=C(\C)CC[C@@H]2[C@@H]1CC2(C)C
active: [1] 24.5 µM | [2] 27.7 µM | [3] 27.5 µM | [4] 29.7 µM | [5] 28 µM | [6] 31.2 µM | [7] 30.3 µM | [8] 25.2 µM | [9] 28.1 µM | [10] 29.6 µM | [11] 10.8 µM | [12] 20 µM | [13] 4.87 µM | [14] 20 µM | [15] 34.5 µM | CD40, CD40 (gene 958) 30.5 µM | [16] 36.3 µM

O=C(O)C(F)(F)C(F)(F)C(F)(F)C(F)(F)C(F)(F)C(F)(F)C(F)(F)C(F)F
active: [2] 20.1 µM and 15.8 µM
inactive: [1] | [3] | [4] | [5] | [6] | [7] | [8] | [9] | [10] | [11] | [13] | [14] | [15] | CD40, CD40 (gene 958) | [16]

Nc1ccc(N)c([N+](=O)[O-])c1
inactive: [1] | [2] | [3] | [4] | [5] | [6] | [7] | [8] | [9] | [10] | [11] | [12] | [13] | [14] | [15] | CD40, CD40 (gene 958) | [16]

CCOC(=O)CCCCCCCCC(=O)OCC
inactive: [1] | [2] | [3] | [4] | [5] | [6] | [7] | [8] | [9] | [10] | [11] | [12] | [13] | [14] | [15] | CD40, CD40 (gene 958) | [16]

CCCCN(CCO)CCO
active: [15] 14.9 µM
inactive: [1] | [2] | [3] | [4] | [5] | [6] | [7] | [8] | [9] | [10] | [11] | [13] | [14] | [15] | CD40, CD40 (gene 958) | [16]

C=C(C)C(=O)OCCC(F)(F)C(F)(F)C(F)(F)C(F)(F)C(F)(F)C(F)(F)C(F)(F)C(F)(F)F
inactive: [1] | [2] | [3] | [4] | [5] | [6] | [7] | [8] | [9] | [10] | [11] | [13] | [14] | [15] | CD40, CD40 (gene 958) | [16]
